# Source: PubChem BioAssay
# Mot1-301 SUMO: SUMOylation pathway inhibition by Mot1-301 growth rescue | S. cerevisiae Mot1-301 growth rescue, ATP luminescence, 38.5C; percent above DMSO median, 100 means doubled | growth rescue, % at 18.8 µM | hit rate 1% among 320,000;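 active means every valid replicate shows activation above 250% relative to neutral control wells; inactive means the rest, any valid replicate at or below 250%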;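 further: OY570 slx delta 5 strain wells were the positive control but not used for scaling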
# AI-2 QS mod: modulates the Vibrio harveyi AI-2 quorum sensing system; hit rate 0.4% among 300,000; Vibrio harveyi JMH597 AI-2 luminescence/OD600 ratio, 9 h; active compounds read low; strain lacks LuxN and CqsS sensors; 0 = neutral-control median; activity change, % at 7.5 µM; in the data active means activity change below about -75%, passing the limit was not always enough;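 further: luminescence divided by OD600 gain over 9 h not by final OD600 alone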
# H9c2 protect: protects H9c2 cardiomyocytes from peroxide injury; AID 588492; protection from H2O2 cell death, % at 20 µM; H2O2 injury protection, ATPLite, 2 h; hit rate 0.63% among 360,000;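 active means compounds giving at least 50% protection of heart cells from peroxide-induced death in the single-dose screen, raw or plate-pattern-corrected value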;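 further: 0% = DMSO wells with peroxide and 100% = DMSO wells without peroxide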
# GRIN3A LBD mod: NR3A (human) ligand-binding domain modulation; NR3A LBD differential scanning fluorimetry, Tm shift; 0% = protein alone, 100% = glycine-bound protein; Tm shift relative to glycine control, % at 25 µM; hit rate 2.5% among 340,000;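 active means melting temperature shift of at least 10% of the positive control shift, at one fixed dose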
# NTR1 ag: agonists of human neurotensin receptor NTR1 | activation, % at 20 µM | hit rate 0.17% among 330,000 | NTR1-U2OS beta-arrestin-GFP spot imaging, agonist mode | P30989;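 active means activation at or above 40% of the spot to cytoplasm intensity ratio, with at least 20 cells analyzed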;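 further: 0% = DMSO without peptide and 100% = 100 nM NTR1 peptide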
# AHR activator: activates the human aryl hydrocarbon receptor. AHR-responsive luciferase reporter cells, luminescence. P35869. hit rate 2.5% among 320,000. activation, % at 5 µM; in the data active means activation above about 47%;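 further: 0% = vehicle wells and 100% = reference agonist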
# AHR act confirm: human AHR activation, confirmation; shares compounds with AHR activator; activation, % at 9 µM; human cells, AHR-responsive luciferase reporter, luminescence; hit rate 87% among 2,300; in the data active means activation above about 49%;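 further: HepG2 hepatoma cells carrying a DRE-driven firefly luciferase reporter; 0% = vehicle wells and 100% = reference agonist wells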
# PXR counter: PXR activation, counter-screen for AHR activators | shares compounds with AHR activator | cell-based PXR reporter, luciferase luminescence | activation, % at 11.6 µM | hit rate 88% among 2,300 | AID 434939; in the data active means activation above about 11%;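 further: human hepatoma DPX-2 cells expressing full-length human PXR; 0% = DMSO and 100% = reference agonist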
# Target sequence (O75469 whole entry, looked up): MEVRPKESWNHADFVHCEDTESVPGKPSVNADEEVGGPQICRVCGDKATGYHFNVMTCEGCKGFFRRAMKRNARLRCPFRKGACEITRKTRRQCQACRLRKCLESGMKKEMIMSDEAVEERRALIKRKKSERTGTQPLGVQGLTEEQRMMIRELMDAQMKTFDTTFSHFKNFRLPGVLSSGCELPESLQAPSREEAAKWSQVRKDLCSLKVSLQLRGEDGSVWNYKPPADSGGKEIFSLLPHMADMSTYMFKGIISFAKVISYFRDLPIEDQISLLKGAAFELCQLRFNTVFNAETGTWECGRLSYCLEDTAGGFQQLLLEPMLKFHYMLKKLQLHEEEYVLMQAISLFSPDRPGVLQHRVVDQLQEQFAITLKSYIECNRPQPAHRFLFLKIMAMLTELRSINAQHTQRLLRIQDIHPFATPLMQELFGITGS
# * = called active by the depositor; · = not tested or not shown. The list is not random: actives were taken first. Their share in the collection is about 6.2%.
SMILES,Mot1-301 SUMO,AI-2 QS mod,H9c2 protect,GRIN3A LBD mod,NTR1 ag,AHR activator,AHR act confirm,PXR counter
CC(=O)Nc1ccc(/C=N/Nc2nc3ccccc3[nH]2)cc1,-6,5,-2,1,-1,157*,107*,13*
S=C(Nc1cccc(Cl)c1)N1CCN(c2ccccn2)CC1,-3,32,2,1,0,-3,·,·
C=CCCC(=O)Nc1nc(C)c(-c2csc(Nc3cc(OC)ccc3OC)n2)s1,1,3,2,-2,5,117*,69*,62*
CCOC(=O)C1=CCN(S(=O)(=O)c2ccccc2C)C1c1ccc(C)cc1 (stereo not given),·,·,-4,·,·,·,·,·
CC(=O)N1CCN(C(=O)c2oc3ccccc3c2C)CC1,-14,14,1,4,0,12,·,·
CCN1CCn2c3c(c4cc(C)ccc42)CCCC31 (stereo not given),23,16,-29,-3,1,81*,105*,11*
CC1CC(C)CN(c2oc(Cc3ccccc3)nc2C#N)C1 (stereo not given),-6,23,-8,-3,1,8,·,·
CCCCOC(=O)C1=C(C)N(C)C(=O)NC1c1cc2c(cc1Br)OCO2 (stereo not given),·,·,3,·,·,·,·,·
Cc1ccc(Nc2nc(N)c([N+](=O)[O-])c(N3CCOCC3)n2)cc1C,-15,72,-1,-5,1,119*,83*,21*
Cc1ccc(S(=O)(=O)N2CCN(C(=O)CN3CCCSc4ccccc43)CC2)cc1,-8,·,10,0,3,1,·,·
COc1ccc(NS(=O)(=O)c2ccc(O)c(NC(=O)c3ccc(S(=O)(=O)N4CCCC4)cc3)c2)cc1,-8,11,1,4,0,1,·,·
O=C(NC(=S)Nc1ccc(Br)cn1)c1cccs1,10,1,-17,-12,4,84*,116*,16*
Cc1cc(C)c(Cn2ncn(-c3ccc(Br)cc3)c2=O)c(C)c1,-17,-1,-10,2,2,0,·,·
Clc1ccc2nc3c4ccccc4cnn3c2c1,-5,-1,-8,-41,1,105*,90*,4
C=C(C)CNC(=S)N/N=C\c1ccc2c(c1)OCO2,-4,-5,3,0,0,82*,64*,67*
O=C(Nc1ccc(F)c(Cl)c1)c1ccc2c(c1)OCO2,13,3,-7,-2,1,8,·,·
Cc1cccc2cc(C#N)c(NCCCn3ccnc3)nc12,-1,8,7,0,4,92*,67*,33*
NNC(=O)c1cc(-c2cccs2)nc2ccccc12,-1,9,7,1,0,15,·,·
CC(C)Sc1nnc(NC(=O)c2ccc3c(c2)OCO3)s1,3,14,2,1,3,110*,47,27*
CCOc1cc(N2CCOCC2)c(OCC)cc1NC(=O)c1ccc(OC)cc1,286,16,11,1,1,-2,·,·
Fc1ccccc1Nc1nc2ccccc2n2nnnc12,-26,5,47,-3,-1,96*,74*,11*
O=C(NN=C1CCCCC1)c1cc(-c2ccccc2)n[nH]1,-6,11,4,-4,-1,121*,44,17*
COc1cc(/C=N/Nc2nc3ccccc3[nH]2)cc(OC)c1O,15,-2,-6,-2,0,81*,17,6
O=C(N/N=C/c1ccc(O)cc1)c1ccc(COc2cc(Cl)ccc2Cl)o1,-12,25,68*,5,12,115*,83*,28*
O=C1c2ccccc2-n2c1nc1ccccc1c2=O,-50,40,-16,0,-1,108*,155*,30*
SMILES,Mot1-301 SUMO,AI-2 QS mod,H9c2 protect,GRIN3A LBD mod,NTR1 ag,AHR activator,AHR act confirm,PXR counter
S=c1[nH]nc(-c2cc(-c3ccco3)[nH]n2)n1-c1ccccc1,-2,1,2,3,0,88*,96*,18*
CCC(C(=O)NCCCN1CCN(C)CC1)n1nc(C)n2c(cc3occc32)c1=O (stereo not given),-7,-26,-3,-1,-1,1,·,·
C[C@@H]1CN([C@@H](C)CO)C(=O)CCCn2nncc2CO[C@H]1CN(C)S(=O)(=O)c1ccc2ccccc2c1,·,·,-2,·,·,·,·,·
CSc1sc(C(=O)NN)c2c1C(O)CCC2 (stereo not given),-10,16,-3,-1,-1,80*,11,4
Cc1ccc(Nc2nc(-c3cccnc3)cs2)cc1Cl,-3,25,-9,2,2,45,·,·
COc1ccccc1-c1nc(-c2ccccn2)no1,1,14,-13,-1,2,113*,118*,6
CCCc1cc(=O)oc2cc(OCC(=O)NCc3cccs3)ccc12,-10,12,-13,-3,-1,87*,45,44*
COc1ccc(-c2cc3nc(C)cc(N4CCN(C(=O)c5cccnc5)CC4)n3n2)cc1,·,·,7,·,·,·,·,·
NC(=O)c1cc([N+](=O)[O-])c(Cl)cc1NCc1ccncc1,253,·,6,4,2,11,·,·
CCOCc1c(C(=O)N2CCN(CC(=O)Nc3ccc(F)cc3)CC2)oc2ccccc12,·,·,-6,0,0,·,·,·
CC1(C)CC(=O)N(c2cc(Cl)cc(Cl)c2)C(=O)C1,-13,-4,3,-7,-1,3,·,·
CCCN1Cc2cccc(C(=O)NCc3ccc4c(c3)OCO4)c2C1=O,698,12,8,-2,5,80*,50*,141*
CCC(=O)N(C)C[C@H]1Oc2cc(-c3ccccc3F)ccc2S(=O)(=O)N([C@H](C)CO)C[C@H]1C,·,·,-3,·,·,·,·,·
Fc1ccc2nc(Nc3nc4cc5c(cc4s3)OCO5)sc2c1,-6,-2,-8,31*,5,119*,80*,19*
O=C(Nc1ccc2c(c1)OCO2)C(=O)c1c[nH]c2ccccc12,1,14,-10,0,0,84*,70*,38*
O=C1C(O)=CC(=C(c2ccccc2)c2ccccc2)c2ccccc21,·,·,-7,-70,·,·,·,·
CCOC(=O)N1CCN(C(=O)CSc2nc3c([nH]c4ccccc43)c(=O)n2CC)CC1,0,-2,25,-1,2,101*,94*,54*
CCOc1ccc(/C=N/NC(=O)c2ccccc2NC(=O)c2ccc(OC)cc2)cc1,74,5,-18,15*,2,106*,13,31*
Cc1ccc(NS(=O)(=O)c2c(C)[nH]c(C)c2C(=O)N2CCCC2)cc1Cl,0,16,2,-1,0,0,·,·
Clc1ccccc1Cn1nnc(-c2cccs2)n1,-2,16,-6,-4,0,117*,150*,37*
